Assay results from PubChem BioAssay (EPA / NIEHS).
The source made the active and inactive calls. The calls were made as follows: active = hit-call score of the fitted dose curve at least 0.9, where 1 is the maximum; inactive = score below 0.9.

Key:
Conditions in all cases: mRNA level, 48 h; actives raise or lower the signal
[1] = read-out: Forkhead box O3 (FOXO3), FOXO3 (gene 2309); test: LTEA_HepaRG_FOXO3: Life Technologies and Expression Analysis (LTEA) Assay for Forkhead box O3 (FOXO3) using HepaRG (AID 2283459)
Outline: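 Differentiated human HepaRG cells, 48 h post-plating, exposed in duplicate for 48 h in serum-free induction medium; 8-point half-log series from 100 uM in 0.5% DMSO. FOXO3 mRNA by TaqMan qRT-PCR, normalized to ACTB/GAPDH/POLR2A; bidirectional fit versus DMSO.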

[2] = read-out: ABC Transporter (ABCB1), ABCB1 (gene 5243); test: LTEA_HepaRG_ABCB1: Life Technologies and Expression Analysis (LTEA) Assay for ABC Transporter (ABCB1) using HepaRG (AID 2283460)
Outline: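 HepaRG cells exposed in duplicate for 48 h in serum-free induction medium to eight half-log concentrations up to 100 uM in 0.5% DMSO. ABCB1 mRNA quantified by qRT-PCR, normalised to ACTB, GAPDH and POLR2A; fitted bidirectionally versus DMSO.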

[3] = read-out: growth arrest and DNA damage 45 (GADD45B), GADD45B (gene 4616); test: LTEA_HepaRG_GADD45B: Life Technologies and Expression Analysis (LTEA) Assay for growth arrest and DNA damage 45 (GADD45B) using HepaRG (AID 2283461)
Outline: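 qRT-PCR read-out (Fluidigm TaqMan, housekeeping-normalized) of mRNA change in human HepaRG cells after 48 h chemical exposure; 8-point curve, top 100 uM, half-log steps, 0.5% DMSO vehicle; gain or loss fitted relative to DMSO baseline.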

[4] = read-out: ABC Transporter (ABCC3), ABCC3 (gene 8714); test: LTEA_HepaRG_ABCC3: Life Technologies and Expression Analysis (LTEA) Assay for ABC Transporter (ABCC3) using HepaRG (AID 2283462)
Outline: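 qRT-PCR read-out of ABCC3 transcript, normalized to three housekeeping genes (ACTB, GAPDH, POLR2A), after 48 h chemical exposure of human HepaRG cells. Eight half-log concentrations, highest 100 uM, in 0.5% DMSO; gain or loss fitted relative to DMSO baseline.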

[5] = read-out: ABC Transporter (ABCB11), ABCB11 (gene 8647); test: LTEA_HepaRG_ABCB11: Life Technologies and Expression Analysis (LTEA) Assay for ABC Transporter (ABCB11) using HepaRG (AID 2283463)
Outline: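 Differentiated human HepaRG cells in serum-free induction medium, dosed in duplicate for 48 h. Eight-point half-log series from 100 uM in 0.5% DMSO; ABCB11 mRNA by qRT-PCR, normalized to ACTB, GAPDH, POLR2A, fitted bidirectionally versus DMSO.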

[6] = read-out: ABC Transporter (ABCC2), ABCC2 (gene 1244); test: LTEA_HepaRG_ABCC2: Life Technologies and Expression Analysis (LTEA) Assay for ABC Transporter (ABCC2) using HepaRG (AID 2283464)
Outline: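 qRT-PCR (TaqMan, Fluidigm array) read-out of ABCC2 mRNA, normalized to three housekeeping genes. Differentiated HepaRG cells were treated 48 h in serum-free induction medium with 8-point half-log series from 100 uM in 0.5% DMSO; curves fitted bidirectionally relative to DMSO.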

[7] = read-out: Broad substrate specificity ATP-binding cassette transporter ABCG2 (Homo sapiens) (UniProt Q9UNQ0); test: LTEA_HepaRG_ABCG2: Life Technologies and Expression Analysis (LTEA) Assay for ABC Transporter (ABCG2) using HepaRG (AID 2283465)
Outline: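 Differentiated HepaRG cells were exposed for 48 h in serum-free induction medium to 8 half-log concentrations, top 100 uM, in 0.5% DMSO. ABCG2 mRNA was measured by qRT-PCR, normalized to ACTB, GAPDH and POLR2A, with bidirectional fitting versus DMSO.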

[8] = read-out: ATP-citrate lyase (ACLY), ACLY (gene 47); test: LTEA_HepaRG_ACLY: Life Technologies and Expression Analysis (LTEA) Assay for ATP-citrate lyase (ACLY) using HepaRG (AID 2283466)
Outline: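 Differentiated HepaRG cells exposed 48 h in serum-free induction medium to eight half-log concentrations up to 100 uM in 0.5% DMSO, duplicates. Transcript measured by Fluidigm TaqMan qRT-PCR, normalized to ACTB, GAPDH, POLR2A; bidirectional fit versus DMSO.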

[9] = read-out: Peroxisomal acyl-coenzyme A oxidase 1 (ACOX1) gene, ACOX1 (gene 51); test: LTEA_HepaRG_ACOX1: Life Technologies and Expression Analysis (LTEA) Assay for Peroxisomal acyl-coenzyme A oxidase 1 (ACOX1) gene using HepaRG (AID 2283467)
Outline: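 HepaRG cells, plated 48 h then switched to serum-free induction medium, were exposed in duplicate for 48 h to 8-point half-log concentrations up to 100 uM in 0.5% DMSO. ACOX1 mRNA was measured by qRT-PCR, normalized to ACTB/GAPDH/POLR2A, and fitted bidirectionally versus DMSO.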

[10] = read-out: Alkaline Phosphatase, Placental (ALPP) gene, ALPP (gene 250); test: LTEA_HepaRG_ALPP: Life Technologies and Expression Analysis (LTEA) Assay for Alkaline Phosphatase, Placental (ALPP) gene using HepaRG (AID 2283468)
Outline: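 qRT-PCR readout of ALPP mRNA (Fluidigm TaqMan), normalized to ACTB/GAPDH/POLR2A, after 48 h chemical exposure of HepaRG cells; 8-point half-log series, top 100 uM, 0.5% DMSO vehicle. Bidirectional curve fit versus DMSO baseline.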

[11] = read-out: Bcl-2 (BAD) gene, BAD (gene 572); test: LTEA_HepaRG_BAD: Life Technologies and Expression Analysis (LTEA) Assay for Bcl-2 (BAD) gene using HepaRG (AID 2283469)
Outline: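 Differentiated HepaRG cells were exposed in duplicate in 0.5% DMSO for 48 h to eight-point half-log concentrations up to 100 uM. BAD mRNA was measured by Fluidigm TaqMan qRT-PCR, normalized to ACTB, GAPDH and POLR2A, and fitted bidirectionally against DMSO.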

[12] = read-out: Bcl-2 (BAX) gene, BAX (gene 581); test: LTEA_HepaRG_BAX: Life Technologies and Expression Analysis (LTEA) Assay for Bcl-2 (BAX) gene using HepaRG (AID 2283470)
Outline: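 Concentration-response endpoint fitted in both directions relative to 0.5% DMSO vehicle. Human HepaRG cultures receive test chemicals for 48 h at up to 100 uM; BAX mRNA is quantified by qRT-PCR against housekeeping genes.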

[13] = read-out: adenosine kinase (ADK) gene, ADK (gene 132); test: LTEA_HepaRG_ADK: Life Technologies and Expression Analysis (LTEA) Assay for adenosine kinase (ADK) gene using HepaRG (AID 2283471)
Outline: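 Following 48 h exposure of HepaRG cells in 0.5% DMSO (top concentration 100 uM, duplicate wells), ADK mRNA induction or suppression was measured by qRT-PCR, normalised to ACTB/GAPDH/POLR2A, and fitted bidirectionally relative to vehicle.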

[14] = read-out: Alpha-fetoprotein (AFP) gene, AFP (gene 174); test: LTEA_HepaRG_AFP: Life Technologies and Expression Analysis (LTEA) Assay for Alpha-fetoprotein (AFP) gene using HepaRG (AID 2283472)
Outline: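 After a 48 h plating period, cells are moved to serum-free induction medium and dosed in duplicate (100 uM maximum, half-log dilutions, 0.5% DMSO) for another 48 h. Total RNA goes to TaqMan qRT-PCR; AFP signal is housekeeping-normalized.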

BCL2L11 (gene 10018) = test: LTEA_HepaRG_BCL2L11: Life Technologies and Expression Analysis (LTEA) Assay for Bcl-2 (BCL2L11) gene using HepaRG (AID 2283473)
Outline: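 HepaRG, 48 h exposure, 8-pt half-log series from 100 uM in 0.5% DMSO, duplicates; qRT-PCR (Fluidigm TaqMan) for BCL2L11, housekeeping-normalized; bidirectional curve fit relative to DMSO baseline.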

[15] = read-out: Apolipoprotein A-V (APOA5) gene, APOA5 (gene 116519); test: LTEA_HepaRG_APOA5: Life Technologies and Expression Analysis (LTEA) Assay for Apolipoprotein A-V (APOA5) gene using HepaRG (AID 2283474)
Outline: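 HepaRG, 48 h chemical exposure in serum-free induction medium, 8-pt half-log series (top 100 uM), 0.5% DMSO vehicle, duplicates. Readout: APOA5 mRNA by qRT-PCR, housekeeping-normalized; bidirectional fit vs DMSO baseline.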

[16] = read-out: Apoptosis regulator Bcl-2 (Homo sapiens) (UniProt P10415); test: LTEA_HepaRG_BCL2: Life Technologies and Expression Analysis (LTEA) Assay for Bcl-2 gene using HepaRG (AID 2283475)
Outline: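 Expression change of BCL2 mRNA in HepaRG after 48 h dosing, quantified by TaqMan qRT-PCR against three endogenous controls. Concentration-response used eight points up to 100 uM, vehicle 0.5% DMSO.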

[17] = read-out: Bcl-2 (BID) gene, BID (gene 637); test: LTEA_HepaRG_BID: Life Technologies and Expression Analysis (LTEA) Assay for Bcl-2 (BID) gene using HepaRG (AID 2283476)
Outline: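 Gain or loss of BID expression is fitted relative to 0.5% DMSO vehicle. Human HepaRG liver cells received a 48 h chemical exposure over an eight-point concentration range.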

[18] = read-out: Cytochrome P450 (CYP24A1), CYP24A1 (gene 1591); test: LTEA_HepaRG_CYP24A1: Life Technologies and Expression Analysis (LTEA) Assay for Cytochrome P450 (CYP24A1) using HepaRG (AID 2283478)
Outline: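 qRT-PCR read-out: CYP24A1 transcript levels normalized to three housekeeping genes, bidirectional curve fits against 0.5% DMSO baseline. Human HepaRG cells treated 48 h with chemicals at eight concentrations from 100 uM in half-log steps.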

Caspase-3 (Homo sapiens) = Caspase-3 (Homo sapiens) (UniProt P42574); test: LTEA_HepaRG_CASP3: Life Technologies and Expression Analysis (LTEA) Assay for cysteine-aspartic acid protease (CASP3) using HepaRG (AID 2283477)
Chain of Caspase-3 (Homo sapiens) (P42574 whole entry, looked up): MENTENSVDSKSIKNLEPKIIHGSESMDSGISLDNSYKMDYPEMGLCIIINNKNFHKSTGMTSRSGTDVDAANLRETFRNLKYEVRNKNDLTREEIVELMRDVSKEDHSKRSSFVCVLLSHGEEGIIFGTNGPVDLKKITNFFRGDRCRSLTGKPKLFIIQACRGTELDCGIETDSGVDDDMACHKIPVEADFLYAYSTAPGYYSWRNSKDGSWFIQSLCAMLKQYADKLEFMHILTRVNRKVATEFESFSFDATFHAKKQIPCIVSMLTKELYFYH
Outline: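 HepaRG, 48 h exposure, 8 conc. (top 100 uM, half-log steps, duplicate), 0.5% DMSO vehicle; qRT-PCR of CASP3 transcript, housekeeping-normalised (ACTB/GAPDH/POLR2A); bidirectional curve fit vs DMSO baseline.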

Measured: AC50

Chain of Broad substrate specificity ATP-binding cassette transporter ABCG2 (Homo sapiens) (Q9UNQ0 whole entry, looked up): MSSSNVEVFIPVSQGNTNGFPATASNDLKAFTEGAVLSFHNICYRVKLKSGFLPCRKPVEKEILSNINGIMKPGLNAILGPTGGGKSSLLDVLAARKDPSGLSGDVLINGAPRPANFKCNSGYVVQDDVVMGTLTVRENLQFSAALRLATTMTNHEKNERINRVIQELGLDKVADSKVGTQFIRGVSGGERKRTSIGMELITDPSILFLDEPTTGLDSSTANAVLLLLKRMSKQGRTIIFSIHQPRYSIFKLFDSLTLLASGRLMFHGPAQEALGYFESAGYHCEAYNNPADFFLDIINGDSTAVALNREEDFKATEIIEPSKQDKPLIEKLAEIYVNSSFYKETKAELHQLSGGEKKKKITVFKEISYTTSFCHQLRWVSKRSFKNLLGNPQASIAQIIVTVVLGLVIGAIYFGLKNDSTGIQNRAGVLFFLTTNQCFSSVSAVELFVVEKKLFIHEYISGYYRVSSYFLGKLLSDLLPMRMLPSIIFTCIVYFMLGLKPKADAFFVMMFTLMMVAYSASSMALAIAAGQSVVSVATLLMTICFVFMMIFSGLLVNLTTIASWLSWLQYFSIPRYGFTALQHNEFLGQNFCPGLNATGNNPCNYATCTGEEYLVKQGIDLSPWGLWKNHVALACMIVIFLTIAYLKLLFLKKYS
Chain of Apoptosis regulator Bcl-2 (Homo sapiens) (P10415 whole entry, looked up): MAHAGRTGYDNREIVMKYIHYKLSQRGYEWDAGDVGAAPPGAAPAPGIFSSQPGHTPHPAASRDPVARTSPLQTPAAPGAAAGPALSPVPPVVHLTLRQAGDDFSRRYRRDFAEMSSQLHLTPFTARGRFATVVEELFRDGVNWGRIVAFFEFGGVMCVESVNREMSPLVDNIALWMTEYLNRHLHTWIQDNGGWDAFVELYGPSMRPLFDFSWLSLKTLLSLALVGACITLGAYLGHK

CCOC(=O)c1ccc(C2CCC(NC[C@H](O)COc3ccc(O)c(NS(C)(=O)=O)c3)CC2)cc1 (stereo not given in full)
active: [1] 8.31 µM | [10] 1.83 µM | [16] 2.75 µM
not listed: Caspase-3 (Homo sapiens)
inactive: all other assays above

CCOC(=O)COc1ccc2c(c1)CC(NCC(O)c1cccc(Cl)c1)CC2 (stereo not given)
active: [10] 16 µM | [16] 45.8 µM
not listed: [7]
inactive: all other assays above

O=C(O)c1cc(N=Nc2ccc(S(=O)(=O)Nc3ccccn3)cc2)ccc1O
not listed: Caspase-3 (Homo sapiens)
inactive: all other assays above

CC(=O)c1ccc2c(c1)[C@H](NC(=O)c1ccc(F)cc1)[C@@H](O)C(C)(C)O2
active: [6] 9.67 µM
not listed: [7]
inactive: all other assays above

C[C@](N)(Cc1ccc(O)c(O)c1)C(=O)O
not listed: Caspase-3 (Homo sapiens)
inactive: all other assays above

Nc1cccc(N)c1
not listed: [7] | Caspase-3 (Homo sapiens)
inactive: all other assays above

CCOc1cccc(-n2cc(C(=O)N3CCN(c4cc(C(=O)O)c5ccccc5c4)CC3)nc2-c2ccc(C)cc2)c1
inactive: [3] | [4] | [11] | [18]
active: [1] 77.2 µM | [2] 78.6 µM | [5] 35.5 µM | [6] 77.1 µM | [8] 86.6 µM | [9] 70.1 µM | [10] 24.1 µM | [12] 12.5 µM | [13] 82.9 µM | [14] 29.8 µM | BCL2L11 (gene 10018) 87.8 µM | [15] 64.2 µM | [16] 84.5 µM | [17] 80.7 µM | Caspase-3 (Homo sapiens) 82.9 µM

C=CCCCCCCCCC(=O)O
active: [13] 0.00684 µM
not listed: [7] | Caspase-3 (Homo sapiens)
inactive: all other assays above
